p53 reactivation: restores transcriptional activity of mutant p53. H1299 p53-A138V BP100-luciferase reporter, luminescence, 24 h. Potency, µM (series often up to 92.2 µM), for the others: at the top dose activity change, positive = activation, most hits filed as activators. 320,000 tested, 0.063% active. AID 504706; note: potency is the fitted concentration of half-maximal effect; % of control where 0% means no effect; nearly all actives have a fitted effect of over 45% in size
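p53-null H1299 cells stably carrying temperature-sensitive p53-A138V and a BP100-luciferase reporter were pinned with compounds (4-point, 1:5 series) and held 24 hrs at 37 deg C. Luminescence was read 10 min after detection reagent.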
Gal4-VP16 FLuc: Gal4-VP16 reporter inhibition counter-screen; Potency, µM (top dose mostly 53.6 µM), for the others: top-dose activity, negative = inhibition, most hits filed as inhibitors; Drosophila S2 Gal4-VP16 UAS-luciferase, luminescence, 20 h; 310,000 tested, 3.5% active; AID 2546;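 note: Gal4-VP16 expression switched on by copper sulfate through the metallothionein promoter; potency is the fitted concentration of half-maximal effect; % is set by controls: 0 for no effect and ±100 for the full control effect; nearly all actives have a fitted effect of over 50% in size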
RORgamma inh: ROR gamma (mouse) transcription inhibition | Drosophila S2 Gal4-RORgamma UAS-luciferase reporter, 20 h | 310,000 tested, 5.4% active | Potency, µM (series often up to 53.6 µM), for inactives: at the top dose activity change, negative = inhibition, actives largely listed as inhibitors | AID 2551 | P51450; note: potency is the fitted concentration of half-maximal effect; % is set by controls: 0 for no effect and ±100 for the full control effect; nearly all actives have a fitted effect of over 60% in size
Target sequence (P51450 whole entry, looked up, the tested form may be a part): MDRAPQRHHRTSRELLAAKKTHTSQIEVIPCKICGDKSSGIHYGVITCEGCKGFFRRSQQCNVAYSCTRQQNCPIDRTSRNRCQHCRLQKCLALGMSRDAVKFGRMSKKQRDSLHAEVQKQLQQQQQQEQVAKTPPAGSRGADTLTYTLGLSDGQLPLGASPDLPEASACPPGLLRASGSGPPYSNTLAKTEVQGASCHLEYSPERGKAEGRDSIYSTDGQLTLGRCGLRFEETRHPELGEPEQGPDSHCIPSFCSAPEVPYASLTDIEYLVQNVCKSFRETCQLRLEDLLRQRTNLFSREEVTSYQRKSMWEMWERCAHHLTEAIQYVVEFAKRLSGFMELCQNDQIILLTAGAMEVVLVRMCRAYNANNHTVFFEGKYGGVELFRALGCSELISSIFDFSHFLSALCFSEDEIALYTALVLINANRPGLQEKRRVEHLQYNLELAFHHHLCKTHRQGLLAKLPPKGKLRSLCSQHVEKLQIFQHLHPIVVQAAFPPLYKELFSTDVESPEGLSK
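ROR gamma transcriptional activity was tracked as Gal4-UAS luciferase output in stably transfected Drosophila Schneider cells, with compound added 1 hr before 700 uM copper sulfate induction and a 20 hr ambient-temperature incubation.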
Six1-Eya2 blk: inhibitors of human Six1/Eya2 interaction | 360,000 tested, 0.56% active | activity change, % (no concentration beside the values) | AlphaScreen GST-Six1/His-Eya2 binding, biochemical; stronger effect = lower value; in the data active = activity change below about -65%; inconclusive = mostly about -30% to -63%; note: % is set by controls: 0 for no effect and ±100 for the full control effect
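Compounds are tested against tagged Six1 and Eya2 proteins bridged by glutathione donor and nickel acceptor beads; after a one-hour incubation at 37 °C without light, AlphaScreen emission is recorded.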
CtBP-E1A inh: blocks the CtBP interaction with E1A. activity change, % (no concentration beside the values). 340,000 tested, 0.49% active. AlphaScreen GST-E1A/His-CtBP binding, 1536-well; stronger effect = lower value; in the data active = activity change below about -65%; inconclusive = mostly about -30% to -63%; note: % is set by controls: 0 for no effect and ±100 for the full control effect
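AlphaScreen with 125 nM GST-E1A and 125 nM His-CtBP (5X stocks) in Tris pH 8.0, 300 mM NaCl, BSA, Tween 20, TCEP. Compounds preincubated 2 h at 37 deg C, then glutathione donor/nickel acceptor beads added for 1 h at 37 deg C in dark.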
Active calls of the source: *; u = inconclusive; x = no result shown; ! = repeats disagree; [ ] = another dose, or the depositor's remark. Most compounds without a hit are left out; they make up all but 5.4% or so of the library. Unless noted, calls come from the whole dose curve; as a rule, active = well fitted curve in the direction sought with a large enough effect; inconclusive = small, poorly fitted or top-dose-only effect, or another doubt; inactive = no such curve, though single readings can be large; an effect the other way counts as inactive or inconclusive.

SMILES	p53 reactivation	Gal4-VP16 FLuc	RORgamma inh	Six1-Eya2 blk	CtBP-E1A inh
O=C=NCCCCN=C=O	x	-4.8%	-0.6%	x	x
ClCC(Cl)Cl	x	-7.7%	-5.3%	x	x
CC1(C)[C@H](C(=O)O[C@H](C#N)c2cccc(Oc3ccccc3)c2)[C@@H]1C=C(Br)Br	x	4.7%	8.8%	x	x
Cn1c(=O)c2c(nc(N/N=C/c3c(O)n(C4CCCCC4)c(=S)[nH]c3=O)n2C)n(C)c1=O	0.6%	-2.1%	u	-81.2*	u
Cc1ccccc1-n1c(O)c(/C=N/Nc2nc3c(c(=O)n(C)c(=O)n3C)n2C)c(=O)[nH]c1=S	-11.5%	-6.8%	-6.0%	-67.9*	-78.0*
COC(=O)C1=C(C(=O)OC)SC2(S1)C(C(=O)OC)=C(C(=O)OC)Sc1c2ssc1=O	x	x	x	-90.8*	5.9
COc1cccc(C(=O)C2CCCN(Cc3ccccn3)C2)c1 (stereo unspecified)	0.2%	u	3.55µM*	8.8	-2.6
CCOC(=O)C1OC1(C)c1ccccc1 (stereo unspecified)	x	-4.0%	2.1%	x	x
COc1c(C)cc(C(=O)C2CCCN(Cc3cnc(C)s3)C2)cc1C (stereo unspecified)	-0.4%	6.3%	30.5%	-1.3	-1.5
Clc1cccc(/C=N\Nc2nccs2)c1	u	u	11.2µM*	-10.2	-10.0
CC(C)Br	x	-1.6%	13.4%	x	x
O=C(c1ccc2c(c1)OCO2)C1CCCN(Cc2ccccn2)C1 (stereo unspecified)	0.2%	u	3.16µM*	-5.1	1.0
COc1ccc(C(O)P(=O)(OC(C)C)OC(C)C)cc1 (stereo unspecified)	-1.7%	-2.4%	3.6%	3.8	x
S=c1[nH]nc(-c2ccccc2)n1C1C=CCCC1 (stereo unspecified)	5.6%	2.82µM*	-127.4%	4.9	-8.8
C[C@@H](Cc1cccc(C(F)(F)F)c1)NCCCc1ccccc1	x	-11.0%	22.4µM*	x	x
O=C(NN=Cc1ccc(N(CCCl)CCCl)cc1)c1cccc([N+](=O)[O-])c1	x	x	x	-17.3	-27.9
Fc1ccccc1-c1n[nH]c(=S)n1Cc1ccccc1	0.1%	11.2µM*	7.08µM*	-0.1	x
Clc1ccccc1C(c1ccccc1)(c1ccccc1)n1cccn1	x	3.2%	1.9%	x	x
CCOP(=O)(OCC)C(=Cc1cc(C(C)(C)C)c(O)c(C(C)(C)C)c1)P(=O)(OCC)OCC	x	-10.8%	u	x	x
Cc1cccc(-n2c(O)c(/C=N/Nc3nc4c(c(=O)n(C)c(=O)n4C)n3C)c(=O)[nH]c2=S)c1	-0.2%	1.8%	-25.5%	-89.6*	-73.1*
CC/C(CC(c1ccccc1)c1c(O)c2ccccc2oc1=O)=N\NC(N)=S (stereo unspecified)	1.4%	u	10µM*	-7.8	-1.5
COc1ccc(N/N=C/c2c(O)n(-c3cccc(C)c3)c(=O)[nH]c2=O)cc1	-0.7%	2.9%	3.9%	-12.9	-8.1
C=C(C)[C@H]1CC[C@]2(C(=O)O)CC[C@]3(C)[C@@H](CC[C@H]4[C@@]5(C)CC[C@@H](O)C(C)(C)[C@@H]5CC[C@@]43C)[C@H]12	x	6.1%[17 µM]	-8.4%[16.9 µM]	x	x
CN(C)S(=O)(=O)c1ccc(C(=O)NNc2nc(-c3ccccc3)c3cc(Br)ccc3n2)cc1	-11.2%	u	7.08µM*	u	3.9
COc1cc2c(cc1O)C(CCc1ccc(Cl)cc1)N(C)CC2 (stereo unspecified)	x	-1.1%	-0.6%	x	x
SMILES	p53 reactivation	Gal4-VP16 FLuc	RORgamma inh	Six1-Eya2 blk	CtBP-E1A inh
CCCOCCN(C(=O)CCl)c1c(CC)cccc1CC	x	2.8%	-13.2%	x	x
COc1cc2c(ccc3c4cc(OC)c(OC)cc4c[n+](C)c23)cc1O	x	x	x	u	4.0
Cn1c(O)c(/C=N/NC(=O)c2ccncc2)c(=O)[nH]c1=S	1.3%	-1.1%	-3.1%	-14.3	x
COc1c(C)cc(C(=O)C2CCCN(Cc3ccccn3)C2)cc1C (stereo unspecified)	-3.9%	10µM*	2µM*	-2.4	-3.2
Cc1cc(C)cc(N2C(=O)NC(=O)/C(=C/c3cccn3-c3ccc(Cl)cc3)C2=O)c1	17.5%	11.2µM*	31.6µM*	-4.9	4.0
CC(=O)CC(c1ccc(O)cc1)c1c(O)c2ccccc2oc1=O (stereo unspecified)	x	3.5%	0.0%	x	x
COC(=O)[C@@H]1[C@@H](O)[C@@]2(O)c3c(OC)cc(OC)cc3O[C@@]2(c2ccc(OC)cc2)[C@H]1c1ccccc1	x	0.1µM*	0.398µM*	x	x
CC(=O)C1CCC2C3CCC4CC(C)(O)CCC4(C)C3CCC12C (stereo unspecified)	x	-4.7%	-33.3%	x	x
BrCCBr	x	6.7%	-0.3%	x	x
COC(=O)[C@H]1[C@H](c2ccccc2)C(=O)[C@@]2(O)c3ccccc3O[C@@]12c1ccccc1	x	-6.3%[10 µM]	-12.3%[10 µM]	x	x
COc1ccc2c(c[n+](C)c3c4cc5c(cc4ccc23)OCO5)c1OC	x	8.91µM*!	7.08µM*	x	x
O=C(NC1CCCCC1)c1cn(CCN2CCOCC2)c2cc(Cl)ccc2c1=O	x	-7.8%	-10.4%	x	x
CN1CSC(=S)N(C)C1	x	11.2µM*	10µM*	6.2	-1.9
O=C1c2cccc3cccc(c23)C(=O)N1CCN1CCN(C(=S)Nc2ccccc2)CC1	6.2%	u	14.1µM*	-11.7	26.8
CCCCOCCOP(=O)(OCCOCCCC)OCCOCCCC	x	7.0%	-0.5%	x	x
COc1ccc(-c2nc3ccccc3c(=O)n2-c2nccs2)cc1	-7.3%	u	6.31µM*	0.2	-0.7
COc1ccc(C(=O)O/N=C(/C(N)=O)P(=O)(OC(C)C)OC(C)C)cc1	10.5%	7.94µM*	15.8µM*	19.9	6.9
C#CCN[C@H](C)Cc1ccccc1	-2.6%	x	x	-17.1	0.5
O[N+]1=CC=CCC1=S.On1ccccc1=S.[Zn]	x	0.501µM*	0.316µM*	x	x
Cc1ncc(CN2CCCC(C(=O)c3cccc(OC(C)C)c3)C2)s1 (stereo unspecified)	-0.1%	25.7%	u	-11.2	-4.5
O=c1[nH]c(=O)n(-c2ccc(Cl)cc2)c(O)c1C=Nc1ccc(S(=O)(=O)Nc2nccs2)cc1	6.4%	-15.3%	2.5%	-0.5	7.2
Cc1ccsc1/C=N/NC(=O)c1cccc(S(=O)(=O)Nc2ccccc2Cl)c1	-15.4%	3.16µM*	2.51µM*	-22.6	u
COC1(C)CC(c2ccccc2)c2c(c3ccccc3oc2=O)O1 (stereo unspecified)	x	-3.1%	25.6%	x	x
COc1ccc(OCCn2cc(/C=C(\C#N)C(=O)NCc3ccco3)c3ccccc32)cc1	3.8%	3.55µM*	-41.3%	3.5	0.8
COc1cc2[nH]c(=S)n(-c3ccccc3)c(=O)c2cc1OC	-1.4%	-29.9%	3.98µM*	-12.1	-0.9
N#Cc1ccc(CN2CC[C@@]3(CCCN(C(=O)Oc4ccccc4)C3)C2)cc1	x	0.5%	3.4%	x	x
O=C(COc1ccccc1)N1CCN(CCN2C(=O)c3cccc4cccc(c34)C2=O)CC1	0.6%	1.3%	12.3%	-11.5	x
